In PubChem BioAssay AID602 (SRMLSC, 2007) one finds differential viability (reversal) and viability data, which are given here for 7 molecules.

A short description of this assay: reversal of MRP1-mediated doxorubicin resistance, primary screen, H69AR cells, doxorubicin co-treatment (AID 602).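 For differential viability (reversal): larger differential means the compound sensitizes cells more to doxorubicin.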 Particulars: CellTiter-Glo, 72 h, at 10 µM; for differential viability (reversal): stronger effect = higher value. Background: Cellular ATP, detected with luciferase, serves as a proxy for viable cell number.
The mark [1] stands for this setting: H69AR cells + 2 uM doxorubicin, measured here: viability with 2 uM doxorubicin, stronger effect = lower value.
The mark [2] stands for this setting: H69AR cells, measured here: cytotoxicity without doxorubicin.

Hit rate of the full screen: of about 85,000 compounds, about 35 (0.04%) were called active.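 Rule for the calls: active = viability drop by adding the cancer drug above about 55%, with treated viability meeting a 40% cutoff (limit read from the data); inactive = the rest, inconclusive results apart.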 The list comes from a sample in which actives are over-represented; it also holds similar structures and randomly drawn compounds.

By viability is commonly meant a read-out of living cells in per cent, often relative to untreated cells. Consider `Cc1ccc(-n2c(=O)c(C#N)cc3c(=O)n4ccccc4nc32)cc1C`, for which, where the note is “H69AR cells + 2 uM doxorubicin”, the differential viability (reversal) was -12.1% (inactive). Besides, the viability amounted to 87.2% under setting [1] and 75.1% under setting [2].
For `Cc1ccc(N(CC(=O)Nc2cc(C)cc(C)c2)S(=O)(=O)c2cccc3nonc23)cc1` the same measures were -3.92% (inactive), 101% and 96.6%.
For `COc1ccc(Nc2nc(=O)[nH]nc2C)cc1` the same measures were -5.85% (inactive), 101% and 95.5%.
For `O=c1c2ccccc2nc2n1C1(CCCCC1)Cc1ccccc1-2`, the differential viability (reversal) (H69AR cells + 2 uM doxorubicin) is -4.43% (inactive). Besides, the viability is, setting by setting: under setting [1], 88.2%; under setting [2], 83.7%.
`COC(CNC(=O)Cn1ncc2ccsc2c1=O)OC`: the differential viability (reversal) (H69AR cells + 2 uM doxorubicin) is -2.17% (inactive). In addition, the viability stood at 103% under setting [1] and 101% under setting [2].
For `CCC(O)CNc1nc(-n2nc(C)cc2C)nc2sc3c(c12)CC(C)(C)OC3` (stereo unspecified), in that order: -4.15% (inactive), 48.8% and 44.6%.
Consider `Cc1nnc(NC(=O)CCCOc2ccccc2)s1`, for which the differential viability (reversal) (H69AR cells + 2 uM doxorubicin) is 12.8% (inactive). Besides, the viability under setting [1] was determined as 80.9% and the viability under setting [2] turned out to be 93.7%.
